Here are results for 40 compounds from PubChem BioAssay (Tox21).

Each structure is given as a SMILES string. Several values for one entry are separate records, joined by “and”; a condition that tells them apart may be missing. Equal entries are not always repeated. Inconclusive results are not listed. Activity calls are given as the source filed them. Calls come from the whole dose curve; as a rule, active = well fitted cell-killing curve with a large enough effect in the repeat runs; inconclusive = weak or mixed curves, or effect the other way; inactive = no such curve, though single readings can be large or run the other way.
% is set by controls: 0 for no effect and ±100 for the full control effect; potency is the fitted concentration of half-maximal effect.

A short description of this experiment: qHTS assay for identifying genotoxic compounds that show differential cytotoxicity against isogenic chicken DT40 cell lines with known DNA damage response pathways - wild type cell line (AID 743012). Note: nearly all actives have a fitted effect of over 60% in size. As to conditions: DT40 wild type chicken cells viability, CellTiter-Glo, 40 h; series mostly up to 68.4 µM; activity change, negative = cytotoxicity: at the top concentration. An excerpt: U.S. Tox21 Program National Center for Advancing Translational Sciences [NCATS] NIH Chemical Genomics Center [NCGC] U.S. Environmental Protection Agency [EPA] National Institutes of Environmental Health Sciences [NIEHS] National Toxicology Program [NTP] U.S. Food and Drug Administration [FDA] Tox21 Assay Overview: DNA repair pathways play a critical role in cellular homeostasis by repairing DNA damage induced by endogenous processes and xenobiotics. Isogenic chicken DT40 cell lines deficient in different DNA repair pathways can be used to identify genotoxic compounds and aid in characterizing the nature of the DNA damage induced. Two DNA repair-deficient cell lines with disrupted genes, Rad54/Ku70 or Rev3, were used to screen the Tox21 10K compound library. Possible genotoxicity was based on the presence of a significant increase in cytotoxicity in one or more of the DNA repair-deficient cell lines compared to that observed in the parental DNA repair-proficient cell line. CellTiter Glo viability assay (Promega, Madison, WI) was used to measure cell viability in these cells after compound treatment. This assay includes the data from the wild type cell line.
Tox21 Assay Protocol Summary: 300 DT40 wild type cells in 5 uL/well were dispensed into white, solid-bottom 1536-well plates using a Multidrop Combi (ThermoFisher Scientific, Waltham, MA) dispenser. After the assay plates were incubated at 37 C/5% CO2 for approximately 0.5 hour, 23 nL of compounds dissolved in DMSO, positive controls or DMSO only was transferred into the assay plate by a pintool work station (Kalypsys, San Diego, CA). The assay plates were incubated at 37 C/5% CO2 for 40 hours. After 5 uL per well of CellTiter-Glo reagent was added into each well of the assay plates, the plates were incubated for 30 min at room temperature and the luminescence intensity of the plates was measured using a ViewLux (PerkinElmer, Shelton, CT) plate reader.
Regarding `CC(C)(C)CC(C)(C)c1ccc(OCCOCC[N+](C)(C)Cc2ccccc2)cc1`, the Potency was 668 nM (active) and 1.53 µM (active). Still for that read-out and setting: in the case of `CC(C)(C)c1ccc(C(=O)CCCN2CCC(OC(c3ccccc3)c3ccccc3)CC2)cc1` it was 4.22 µM (active); in that of `CCCCCCCCNC(C)C(O)c1ccc(SC(C)C)cc1` (stereo not given), 1.88 µM (active); in that of `CCOC(=O)O[C@H](C)OC(=O)c1ccc2c(c1)cc(C(=O)NC1CCN(C(C)C)CC1)n2Cc1cc(-c2ccc(Cl)s2)on1`, 6.41 µM (active). On the same count and under the same terms, then `Oc1cccc(-c2c3nc(c(-c4cccc(O)c4)c4ccc([nH]4)c(-c4cccc(O)c4)c4nc(c(-c5cccc(O)c5)c5ccc2[nH]5)CC4)C=C3)c1`, with 29.8 µM (active); and `CC1(C)CCC(C)(C)c2cc(C(=O)Nc3ccc(C(=O)O)cc3)ccc21`, with 24.3 µM (active). Still for that read-out and setting: then `CN(C)C(=O)C1(N2CCCCC2)CCN(CC[C@@]2(c3ccc(Cl)c(Cl)c3)CN(C(=O)c3ccccc3)CCO2)CC1`, with 7.19 µM (active). `CSc1ccc(C(=O)c2[nH]c(=O)[nH]c2C)cc1`: the “activity change, negative = cytotoxicity” value was 14.6% (inactive). As for `S=c1[nH]c2ccccc2s1`, the Potency was 29.8 µM (active) and 61.1 µM (active). On to `CC/C(=C(\c1ccc(O)cc1)c1ccc(OCCN(C)C)cc1)c1ccccc1`, for which the Potency was 2.74 µM (active). For the compound `Oc1ccc(Cl)cc1Sc1cc(Cl)ccc1O`, the Potency is 10.6 µM (active) and 30.6 µM (active). Consider `O=c1cc(-c2ccc(O)cc2)oc2cc(O)cc(O)c12`, for which the Potency is 27.3 µM (active). On the same count and under the same terms, then `CCCCCCC[N+](CC)(CC)CCCCc1ccc(Cl)cc1`, with 1.01 µM (active). The same measure, in the same setting: then `CCCC(c1cc(C(C)(C)C)c(O)cc1C)c1cc(C(C)(C)C)c(O)cc1C`, with 12.3 µM (active); and `O=c1c(-c2ccccc2)c1-c1ccccc1`, with 3.76 µM (active). On to `CS(=O)(=O)CCNCc1ccc(-c2ccc3ncnc(Nc4ccc(OCc5cccc(F)c5)c(Cl)c4)c3c2)o1`, for which the “activity change, negative = cytotoxicity” value is -1.75% (inactive). Same read-out and setting: in the case of `CC(=O)SC[C@@H](Cc1ccccc1)C(=O)NCC(=O)OCc1ccccc1` it was 0.123% [at 31.4 µM] (inactive); in that of `ON=C1CCCC1`, -2.23% [at 95 µM] (inactive); in that of `CSc1ccc(/C=C2/C(C)=C(CC(=O)O)c3cc(F)ccc32)cc1`, -2.87% (inactive). In the case of `CC(C)(C)NC(=O)[C@@H]1C[C@@H]2CCCC[C@@H]2CN1C[C@@H](O)[C@H](Cc1ccccc1)NC(=O)[C@H](CC(N)=O)NC(=O)c1ccc2ccccc2n1`, the Potency was 26.6 µM (active). With `O=C1C=CC(=O)N1`, the Potency was 6.28 µM (active). On the same count and under the same terms, in the case of `Cc1ccc2oc(CN(Cc3ccccc3)C(=O)Nc3c(F)cc(F)cc3F)c(-c3ccc(Cl)cc3)c2c1` it was 18.7 µM (active); in that of `CCCCCCCC[N+](CCCCCCCC)(CCCCCCCC)CCCCCCCC`, 2.43 µM (active); in that of `Cc1ccc(-n2nc(C(C)(C)C)cc2NC(=O)Nc2ccc(OCCN3CCOCC3)c3ccccc23)cc1`, 18.8 µM (active). On the same count and under the same terms, in the case of `CCN(CCC#N)c1ccc(N=Nc2c(Cl)cc([N+](=O)[O-])cc2Cl)cc1` it was 13.7 µM (active). Regarding `O=C(O)c1c(Cl)cccc1Cl`, the “activity change, negative = cytotoxicity” value is 0.842% (inactive). As to `CCOC(=O)/C=C(C)/C=C/C=C(C)/C=C/c1c(C)cc(OC)c(C)c1C`, the Potency was 9.44 µM (active). Still for that read-out and setting: then `O=C1c2c(O)ccc(Nc3ccc(CCO)cc3)c2C(=O)c2c([N+](=O)[O-])ccc(O)c21`, with 61.1 µM (active). Same read-out and setting: then `C=CC(=O)OCCn1c(=O)n(CCOC(=O)C=C)c(=O)n(CCOC(=O)C=C)c1=O`, with 2.73 µM (active). `CC(NN)c1ccccc1` (stereo not given): the “activity change, negative = cytotoxicity” value is 0.611% (inactive).

With `CC(C)OC(=O)c1cc2c(OCC(O)CNC(C)(C)C)cccc2[nH]1` (stereo not given), the Potency is 23.7 µM (active). On to `O=C(O)c1cc(O)c2c(c1)C(=O)c1cccc(O)c1C2=O`, for which the “activity change, negative = cytotoxicity” value was 1.73% [at 95 µM] (inactive). The same measure, in the same setting: in the case of `NC(=O)NS(=O)(=O)c1ccc(N)cc1` it was 9.35% (inactive). Regarding `CNc1ccc(O)cc1`, the Potency was 7.68 µM (active). As for `Cc1cc(O)c2ccccc2c1O`, the Potency was 29.8 µM (active). Same read-out and setting: in the case of `NNc1nc(-c2ccc([N+](=O)[O-])cc2)cs1` it was 6.11 µM (active). The same measure, in the same setting: then `N#CSc1ccc(N)c([N+](=O)[O-])c1`, with 12.3 µM (active); and `O=C1CCCCCN1SSN1CCCCCC1=O`, with 13.7 µM (active); and `[O-][n+]1ccccc1SSc1cccc[n+]1[O-]`, with 0.0596 µM (active).

As to `On1ccccc1=S`, the Potency was 0.215 µM (active).
